Measurements taken from PubChem BioAssay AID1159580 (chemical genetic matrix, 2015).
Among all 5,500 compounds or so, about 2,000 (36%) were called active. Not shown: some 18% with an inconclusive outcome. Cut-off read from the data, not from the text of the source: active = normalized growth mostly below about 0.91 (no sharp cut-off); inconclusive = no clear call, values can overlap the other calls; inactive = mostly above about 0.92. Some of the results follow.

Test: chemical genetic growth profiling, strain panel (AID 1159580);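 note: tested at 20 µM; growth read once vehicle control cultures reached saturation at 30 °C; 1 = growth at the plate median or of vehicle wells; lower values mean less growth of the strain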
Settings: growth OD

Measured: normalized growth

COc1ccc(CCN2CCC(Nc3nc4ccccc4n3Cc3ccc(F)cc3)CC2)cc1
active: S. cerevisiae deletion strains, locus YLR320W, strain mms22, stronger effect = lower value 0.85 | S. cerevisiae deletion strains, locus YLR370C, strain arc18, stronger effect = lower value 0.892 | S. cerevisiae deletion strains, locus YMR058W, strain fet3, stronger effect = lower value 0.865 | S. cerevisiae deletion strains, locus YOR001W, strain rrp6, stronger effect = lower value 0.881 | S. cerevisiae deletion strains, locus YOR270C, strain vph1, stronger effect = lower value 0.607 | S. cerevisiae deletion strains, locus YOR290C, strain snf2, stronger effect = lower value 0.633
inactive: S. cerevisiae deletion strains, locus YJR066W, strain TOR1, stronger effect = lower value 0.931 | S. cerevisiae deletion strains, locus YKL009W, strain mrt4, stronger effect = lower value 0.99 | S. cerevisiae deletion strains, locus YKL068W, stronger effect = lower value 0.991 | S. cerevisiae deletion strains, locus YKL085W, strain MDH1 (second series), stronger effect = lower value 1.04 | S. cerevisiae deletion strains, locus YKL085W, strain MDH1, stronger effect = lower value 1.04 | S. cerevisiae deletion strains, locus YKL160W, strain elf1, stronger effect = lower value 0.961 | S. cerevisiae deletion strains, locus YKL190W, strain CNB1, stronger effect = lower value 0.992 | S. cerevisiae deletion strains, locus YKR001C, strain vps1, stronger effect = lower value 0.999 | S. cerevisiae deletion strains, locus YKR026C, strain gcn3, stronger effect = lower value 0.945 | S. cerevisiae deletion strains, locus YKR091W, strain srl3, stronger effect = lower value 0.987 | S. cerevisiae deletion strains, locus YLL001W, strain dnm1, stronger effect = lower value 0.954 | S. cerevisiae deletion strains, locus YLL026W, stronger effect = lower value 0.974 | S. cerevisiae deletion strains, locus YLL041C, strain sdh2, stronger effect = lower value 0.969 | S. cerevisiae deletion strains, locus YLR027C, strain aat2, stronger effect = lower value 0.978 | S. cerevisiae deletion strains, locus YLR039C, strain RIC1, stronger effect = lower value 1.19 | S. cerevisiae deletion strains, locus YLR058C, strain SHM2, stronger effect = lower value 0.974 | S. cerevisiae deletion strains, locus YLR102C, strain apc9, stronger effect = lower value 0.991 | S. cerevisiae deletion strains, locus YLR113W, strain HOG1, stronger effect = lower value 0.976 | S. cerevisiae deletion strains, locus YLR221C, strain rsa3, stronger effect = lower value 0.951 | S. cerevisiae deletion strains, locus YLR258W, strain gsy2, stronger effect = lower value 0.962 | S. cerevisiae deletion strains, locus YLR262C, strain YPT6 (second series), stronger effect = lower value 1.05 | S. cerevisiae deletion strains, locus YLR262C, strain YPT6, stronger effect = lower value 1.21 | S. cerevisiae deletion strains, locus YLR268W, strain sec22, stronger effect = lower value 0.969 | S. cerevisiae deletion strains, locus YLR330W, strain CHS5, stronger effect = lower value 0.995 | S. cerevisiae deletion strains, locus YLR342W, strain FKS1 (second series), stronger effect = lower value 0.945 | S. cerevisiae deletion strains, locus YLR342W, strain FKS1, stronger effect = lower value 0.969 | S. cerevisiae deletion strains, locus YLR357W, strain rsc2, stronger effect = lower value 0.986 | S. cerevisiae deletion strains, locus YLR371W, strain rom2, stronger effect = lower value 0.986 | S. cerevisiae deletion strains, locus YLR384C, strain iki3, stronger effect = lower value 1 | S. cerevisiae deletion strains, locus YLR418C, strain cdc73, stronger effect = lower value 0.943 | S. cerevisiae deletion strains, locus YML016C, strain PPZ1, stronger effect = lower value 0.979 | S. cerevisiae deletion strains, locus YML032C, strain rad52, stronger effect = lower value 0.955 | S. cerevisiae deletion strains, locus YML120C, strain ndi1, stronger effect = lower value 0.978 | S. cerevisiae deletion strains, locus YML124C, strain tub3, stronger effect = lower value 0.991 | S. cerevisiae deletion strains, locus YMR078C, strain ctf18, stronger effect = lower value 0.987 | S. cerevisiae deletion strains, locus YMR125W, strain sto1, stronger effect = lower value 0.964 | S. cerevisiae deletion strains, locus YMR129W, stronger effect = lower value 0.995 | S. cerevisiae deletion strains, locus YMR205C, strain PFK2, stronger effect = lower value 0.908 | S. cerevisiae deletion strains, locus YMR223W, strain ubp8, stronger effect = lower value 0.988 | S. cerevisiae deletion strains, locus YMR231W, strain pep5, stronger effect = lower value 0.997 | S. cerevisiae deletion strains, locus YMR263W, strain SAP30, stronger effect = lower value 0.997 | S. cerevisiae deletion strains, locus YMR307W, strain GAS1, stronger effect = lower value 0.894 | S. cerevisiae deletion strains, locus YNL067W, strain RPL9B, stronger effect = lower value 0.982 | S. cerevisiae deletion strains, locus YNL071W, strain lat1, stronger effect = lower value 0.959 | S. cerevisiae deletion strains, locus YNL128W, strain TEP1, stronger effect = lower value 0.984 | S. cerevisiae deletion strains, locus YNL153C, strain GIM3, stronger effect = lower value 1 | S. cerevisiae deletion strains, locus YNL183C, strain NPR1, stronger effect = lower value 0.946 | S. cerevisiae deletion strains, locus YNL209W, strain ssb2, stronger effect = lower value 0.962 | S. cerevisiae deletion strains, locus YNL233W, strain BNI4, stronger effect = lower value 0.959 | S. cerevisiae deletion strains, locus YNL250W, strain rad50, stronger effect = lower value 0.988 | S. cerevisiae deletion strains, locus YNL271C, strain bni1, stronger effect = lower value 0.982 | S. cerevisiae deletion strains, locus YNL298W, strain CLA4, stronger effect = lower value 0.987 | S. cerevisiae deletion strains, locus YNL307C, strain MCK1, stronger effect = lower value 0.969 | S. cerevisiae deletion strains, locus YNL322C, strain KRE1 (second series), stronger effect = lower value 0.991 | S. cerevisiae deletion strains, locus YNR049C, strain mso1, stronger effect = lower value 0.96 | S. cerevisiae deletion strains, locus YNR052C, strain pop2, stronger effect = lower value 0.982 | S. cerevisiae deletion strains, locus YOL006C, strain TOP1, stronger effect = lower value 0.759 | S. cerevisiae deletion strains, locus YOL012C, strain htz1 0.955 | S. cerevisiae deletion strains, locus YOL147C, strain pex11, stronger effect = lower value 0.99 | S. cerevisiae deletion strains, locus YOR061W, strain CKA2, stronger effect = lower value 0.969 | S. cerevisiae deletion strains, locus YOR069W, strain VPS5, stronger effect = lower value 0.993 | S. cerevisiae deletion strains, locus YOR070C, strain gyp1, stronger effect = lower value 0.944 | S. cerevisiae deletion strains, locus YOR080W, strain dia2, stronger effect = lower value 1 | S. cerevisiae deletion strains, locus YOR083W, strain WHI5, stronger effect = lower value 0.927 | S. cerevisiae deletion strains, locus YOR106W, strain vam3, stronger effect = lower value 0.969 | S. cerevisiae deletion strains, locus YOR136W, strain idh2, stronger effect = lower value 0.98 | S. cerevisiae deletion strains, locus YOR144C, strain elg1, stronger effect = lower value 0.986 | S. cerevisiae deletion strains, locus YOR184W, strain ser1, stronger effect = lower value 0.953 | S. cerevisiae deletion strains, locus YOR231W, strain MKK1, stronger effect = lower value 0.973 | S. cerevisiae deletion strains, locus YOR265W, strain rbl2, stronger effect = lower value 0.993 | S. cerevisiae deletion strains, locus YOR316C, strain cot1, stronger effect = lower value 0.994 | S. cerevisiae deletion strains, locus YPL051W, strain arl3, stronger effect = lower value 0.968 | S. cerevisiae deletion strains, locus YPL078C, strain atp4, stronger effect = lower value 0.975 | S. cerevisiae deletion strains, locus YPL106C, strain sse1, stronger effect = lower value 0.894 | S. cerevisiae deletion strains, locus YPL240C, strain hsp82, stronger effect = lower value 0.986 | S. cerevisiae deletion strains, locus YPL241C, strain CIN2, stronger effect = lower value 0.992 | S. cerevisiae deletion strains, locus YPL256C, strain CLN2, stronger effect = lower value 0.982 | S. cerevisiae deletion strains, locus YPR119W, strain clb2, stronger effect = lower value 0.988 | S. cerevisiae deletion strains, locus YPR141C, strain kar3, stronger effect = lower value 0.991 | S. cerevisiae deletion strains, locus YPR163C, strain tif3, stronger effect = lower value 0.988 | S. cerevisiae deletion strains, locus YPR167C, strain met16, stronger effect = lower value 0.976 | S. cerevisiae deletion strains, strain wtn01, stronger effect = lower value 0.974 | S. cerevisiae strains, strain wild type, stronger effect = lower value 0.986
